Many of the other results were omitted from the sample, so hits are more common in it than they were.
HIV RNase H inh-1 = blocks HIV-1 RNase H cleavage of RNA/DNA duplex. RT-RNase H RNA/DNA duplex cleavage, fluorescence. inhibition, % at 10 µM. AID 565. 65,000 tested, 1.9% active. P04585; in the data active = inhibition above about 50%
RmlC RmlD mix = mixture blocks RmlC and RmlD coupled enzyme activity | RmlC/RmlD coupled enzyme inhibition, 384-well mixture HTS | inhibition, % at 5.5 µM | 110,000 tested, 0.39% active; in the data active = inhibition above about 30%, passing the limit was not always enough
HIV RNase H inh-2 = confirmation of HIV-1 reverse transcriptase RNase H inhibitors; shares compounds with HIV RNase H inh-1; Recombinant RT RNase H, fluorescent RNA/DNA duplex cleavage; inhibition, % at 10 µM; 1,000 tested, 39% active; in the data active = inhibition above about 48%
* hit, by the source's call; / = no result shown.

SMILES	HIV RNase H inh-1	RmlC RmlD mix	HIV RNase H inh-2
Cc1ccc2cc(C(=O)O)c(C)nc2c1	/	8.4	/
CCOC(=O)c1c(C)n(C)c2ccc(OC(=O)c3ccco3)cc12	/	6.6	/
C=C1CCN([C@H](C(=O)NCc2ccco2)C(C)C)S(=O)(=O)c2ccccc21	/	-11.1	/
c1ccc(-c2cc(-c3nn4c(-c5ccco5)nnc4s3)c3ccccc3n2)cc1	75.2*	-3.6	26.0
Cc1ccc(-c2nc3ccccc3o2)cc1NC(=O)c1ccc2c(c1)OCO2	61.8*	-0.5	14.0
Cc1csc(NC(=O)c2cc3c(s2)-c2ccccc2OC3)n1	39.9	-9.1	/
CCCc1cc(C(=O)Nc2sc3c(c2C#N)CCC3)no1	60.6*	/	70.3*
CC(C)OP(C)(=O)CN1CCN(CP(C)(=O)OC(C)C)CC1 (centres undefined)	-12.6	-12.3	/
Fc1ccc(-n2[nH]nnc2=S)cc1N1CCCC1	63.4*	-4.7	-6.1
CC(=O)Oc1ccc(N2C(=O)C3C(C2=O)C2(C)C=CC3(C)O2)cc1 (centres undefined)	55.7*	-9.5	43.1
CCOC(=O)c1[nH]c2ccc(OC)cc2c1NC(=O)CN1CCC2(CC1)OCCO2	73.6*	33.5	32.8
COc1ccc(-c2cc(=O)oc3c(C)c(O)c(CN(C)C)cc23)cc1	-25.6	-3.2	/
CCCCN1Cc2cc(C(=O)c3cc(OC)ccc3O)cnc2NC1=O	/	5.3	/
Cc1sc2c(c1C)c(=O)n(-c1cccc(C(F)(F)F)c1)c(=O)n2CC(=O)NCc1ccco1	/	-12.2	/
Cc1ccc(-c2nnn(CC(=O)N3CCCCC3)n2)c(-n2cnnn2)c1	82.1*	4.9	12.8
CCc1cc2c(=O)c(-c3nc4ccccc4n3C)c(C)oc2c(CN(CC)CC)c1O	/	13.4	/
C=C1CCN([C@@H](Cc2ccccc2)C(=O)NCCCc2ccccc2)S(=O)(=O)c2ccccc21	/	-15.5	/
S=C1NC[C@H](CC2CCCCC2)N1CCCCC1CCCCC1	/	0.0	/
CCOC(=O)C1=C(CSc2nc(-c3ccccc3)ccc2C#N)OC(N)=C(C#N)C1c1ccccc1 (centres undefined)	/	29.8	/
COC(=O)c1cc(OC)c(OC)cc1NC(=O)c1c(-c2ccccc2Cl)noc1C	-11.2	-11.8	/
C=CCn1c(=O)[nH]c2cc(C(=O)N3CCN(c4cc(C)ccc4C)CC3)ccc2c1=O	79.6*	/	31.5
CCOC(=O)N1CCC(N2C(=O)c3ccccc3C2=O)CC1	3.4	0.7	/
O=C(COC(=O)c1ccccc1OCc1ccc(Cl)cc1)NC1CC1	/	-11.1	/
CN1CC(c2ccc(C#N)cc2)C2(COc3ccccc3C2=O)C12C(=O)Nc1ccccc12 (centres undefined)	/	4.3	/
CN(C(=O)c1cccc(C#N)c1)c1nnc(C2CCOC2)s1 (centres undefined)	-7.8	-6.8	/
SMILES	HIV RNase H inh-1	RmlC RmlD mix	HIV RNase H inh-2
COC(=O)c1ccc2c(=O)n(Cc3ccco3)c(SCC(=O)Nc3ccc(C)c(Cl)c3)nc2c1	85.4*	15.4	75.8*
CCCCP(=O)(O)CCC(=O)O	-4.7	-12.0	/
C=CCn1c(=O)[nH]c2cc(C(=O)N3CCN(c4ccc(C(C)=O)cc4)CC3)ccc2c1=O	34.8	/	/
N#C[C@H]1C2OC2c2ccccc2N1C(=O)c1ccccc1 (some centres undefined)	/	4.4	/
O=C(CN1CCN(c2ccccn2)CC1)Nc1cc(C(F)(F)F)ccc1Cl	-12.1	9.9	/
CCOC(=O)C1=C(C)N=c2s/c(=C3/C(=O)Nc4ccccc43)c(=O)n2C1c1ccc(C)cc1 (centres undefined)	/	3.9	/
Cc1ccc(S(=O)(=O)NNc2nc3ccccc3nc2C(F)(F)F)cc1	/	18.0	/
COc1ccc(-n2nc3cc(C)c(NC(=O)CC(C)C)cc3n2)cc1	65.2*	-9.3	60.9*
COc1cc(C)c(C(C)C)cc1S(=O)(=O)NCCCn1ccnc1	-40.0	8.3	/
COC(=O)CSC1=NS(=O)(=O)c2ccccc21	66.4*	-4.4	-2.1
CC(C)(C)c1cc(C(c2cccnc2)N2CCN(CCO)CC2)cc(C(C)(C)C)c1O (centres undefined)	82.7*	10.1	-4.9
CC1(C)CC(=O)C(CC2=C(O)CC(C)(C)CC2=O)=C(O)C1	-10.9	3.4	/
CCOC(=O)Nc1ccc2c(CN3C(=O)NC(CC)(CC)C3=O)cc(=O)oc2c1	/	38.5	/
N#Cc1ccc(OCc2nnc(SCC(=O)N3CCCc4ccccc43)n2-c2ccccc2)cc1	88.4*	2.8	48.8
CCOC(=O)c1nn(-c2ccccc2C)c2nc(-c3ccc(C)cc3)c(C#N)c(=O)n12	/	8.4	/
COc1ccccc1NC(=O)c1sc2ncn(Cc3ccc(C)cc3)c(=O)c2c1C	/	36.5	/
CCCc1cc(C(=O)Nc2sc(C)c(C)c2C(=O)OCC)no1	86.3*	-31.8	67.5*
Cc1cc(C)nc(SCc2nnc(SCc3ccccc3Cl)o2)n1	-66.0	10.2	/
Fc1ccc(Cn2nnnc2CN2CCc3ccccc3C2)cc1	-3.4	-14.9	/
CC1CCN(C(=O)c2cc(F)c(F)cc2Cl)CC1	/	-12.6	/
Nc1nnc(CSCc2ccc(F)cc2)s1	73.8*	10.9	61.5*
O=C(Nc1ccc(N2CCOCC2)c(F)c1)c1ccncc1	-0.6	2.1	/
COc1ccc(C(=O)N2CCN(S(=O)(=O)c3cc(Cl)ccc3OC)CC2)cc1	-79.9	10.3	/
CCn1c(SCC(=O)Nc2oc(-c3ccccc3)c(-c3ccccc3)c2C#N)nnc1-c1ccco1	64.1*	11.6	13.5
O=C(c1ccco1)N1CCN(C(=O)c2cc(-c3ccccn3)nc3ccc(Cl)cc23)CC1	69.1*	-8.8	1.2
SMILES	HIV RNase H inh-1	RmlC RmlD mix	HIV RNase H inh-2
Cc1cc(C)n(CCOc2ccc(Cl)cc2Cl)n1	-16.7	-18.6	/
CCn1c(COc2cccc(OC)c2)nnc1SCC(=O)Nc1cccc(OC)c1	-5.3	-10.6	/
COc1ccc(N2CCN(Cc3cc(=O)oc4cc5c(cc34)CCCC5)CC2)cc1	81.5*	1.6	62.7*
COC(=O)[C@H]1C[C@@H]1[C@H](NC(=O)c1cc(C)on1)c1ccccc1	/	-13.8	/
Cc1ccnc(SCCn2c(Br)nc3c2c(=O)n(C)c(=O)n3C)n1	-6.2	/	/
CC(=O)c1sc(Nc2nc(C)cc(C)n2)nc1C	/	-8.2	/
O=C(NCCOc1ccccc1)c1ncn[nH]1	-17.2	-6.7	/
CCn1c2ccccc2c2cc(/C=N/n3cnnc3)ccc21	-52.2	5.1	/
Cc1noc(C)c1CSc1nnc2scc(-c3ccccc3)n12	63.1*	-2.3	16.2
CC1(C)CC(=O)C(C=NCCN2CCN(C(=S)Nc3ccc(F)cc3)CC2)=C(O)C1	/	-4.4	/
CSc1ccc(Cn2nnc(C(=O)Nc3ccc(C)c(C)c3)c2N)cc1	/	5.2	/
CCCOc1ccc(C(=O)Nn2c(C)nc3ccccc3c2=O)cc1	72.1*	11.5	-5.1
CCCC(CCC)C(=O)Nc1cccc(C(=O)O)c1	/	-2.2	/
Cc1nc(N2CCc3ccccc32)[nH]c(=O)c1CCC(C)C	3.6	/	/
Cn1c(C(=O)NCc2ccccn2)cc2c(=O)n(C)c3ccccc3c21	-11.0	2.3	/
COCCCn1c(SCC(=O)NCc2ccccc2)nc2ccccc2c1=O	/	-4.9	/
CC1(C)C(=O)OC(c2c(F)c(F)c(F)c(F)c2F)C2(CCCCC2)C1=O (centres undefined)	-0.9	-13.8	/

From PubChem
